Screening results (PubChem BioAssay)
Only some compounds are listed: those with a hit (about 1.6% of all), similar ones and a draw of the others.
KCNQ2 inh: inhibitors of rat KCNQ2 potassium channel; O88943; CHO-K1 KCNQ2, FluxOR thallium flux, 20 min; stronger effect = lower value; B-score at 10 µM; hit rate 1.1% among 310,000; AID 2156;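 active means fluorescence ratio B-score at most minus 3 library SDs, with starting brightness B-score within 2 library SDs, cut at about -5.5 in these data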
KCNQ2 enhance: enhances the rat KCNQ2 potassium channel; O88943; B-score at 10 µM; CHO-K1 KCNQ2, FluxOR thallium flux fluorescence; stronger effect = higher value; hit rate 0.54% among 310,000; AID 2239;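 active means fluorescence ratio B-score at least 3 SD of library B-scores, with initial fluorescence B-score within 3 of them, cut at about 5.3 in these data; same plate scores as AID 2156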;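 further: B-score of peak minus minimum over baseline fluorescence ratio after K+ and Tl+ stimulus; positive B-score means potentiation of KCNQ2 with more thallium influx and brighter signal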
KCNQ2 block conf: confirmation of rat KCNQ2 potassium channel inhibitors; shares compounds with KCNQ2 inh; KCNQ2-expressing cells, thallium flux, inhibition; stronger effect = lower value; activity change, negative = inhibition, % at 10 µM; hit rate 57% among 1,000
KCNQ1 spec: KCNQ2 inhibitor that also affects human KCNQ1 channel; activity change, negative = inhibition, % at 10 µM; hit rate 15% among 1,000; shares compounds with KCNQ2 inh; KCNQ1-expressing cells, FluxOR thallium flux fluorescence; stronger effect = lower value; AID 493026;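 active means activity change at least 3 SD of negative controls below their mean in both duplicate wells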;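 further: CHO cells stably transfected with KCNQ1 and depolarized by potassium stimulus; peak minus minimum fluorescence over baseline after thallium addition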
Target sequence (P51787 whole entry, looked up): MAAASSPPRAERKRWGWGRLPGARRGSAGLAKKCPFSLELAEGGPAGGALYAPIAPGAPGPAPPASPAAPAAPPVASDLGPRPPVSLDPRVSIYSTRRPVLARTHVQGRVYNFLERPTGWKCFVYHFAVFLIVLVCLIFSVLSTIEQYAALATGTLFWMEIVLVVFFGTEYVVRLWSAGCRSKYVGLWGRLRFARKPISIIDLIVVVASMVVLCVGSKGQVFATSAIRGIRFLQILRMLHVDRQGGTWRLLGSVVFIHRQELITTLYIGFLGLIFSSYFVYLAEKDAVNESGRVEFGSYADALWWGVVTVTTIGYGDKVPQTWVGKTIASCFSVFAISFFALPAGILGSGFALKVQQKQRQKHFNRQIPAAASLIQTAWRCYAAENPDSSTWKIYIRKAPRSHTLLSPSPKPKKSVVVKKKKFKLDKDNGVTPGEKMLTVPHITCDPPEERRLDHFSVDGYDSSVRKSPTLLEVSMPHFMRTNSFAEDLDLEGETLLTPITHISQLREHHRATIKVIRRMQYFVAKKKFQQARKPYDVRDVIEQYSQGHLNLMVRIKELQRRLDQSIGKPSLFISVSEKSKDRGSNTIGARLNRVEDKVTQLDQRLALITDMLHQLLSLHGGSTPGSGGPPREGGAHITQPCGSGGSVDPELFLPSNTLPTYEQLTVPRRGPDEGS
CHO parental ctr: counter-screen for KCNQ2 inhibitors: effect in parental CHO cells | shares compounds with KCNQ2 inh | thallium flux counter-screen; stronger effect = lower value | activity change, % at 10 µM | hit rate 14% among 1,000
KCNQ2 patch conf: blocks rat KCNQ2 current in automated patch clamp. KCNQ2-expressing cells. calls only at 10 µM. hit rate 49% among 550. shares compounds with KCNQ2 inh
Each line names hits and unclear results; the compound was inactive in the other large screens (follow-up assays come after a bar, where shown). Unless noted, how the calls were made is not given here.

Cc1ccc(CNC(=O)CCCc2cn(C)c3ccccc23)cc1	none (no result: KCNQ2 enhance)
Cc1nn(Cc2ccccc2)c(Cl)c1C(=O)OCc1nnc(-c2ccccc2)o1	none
Cc1ccc(C(=O)NCC(c2ccco2)N2CCc3ccccc3C2)cc1C (centres undefined)	KCNQ2 inh -8.8 | KCNQ2 block conf -28% | KCNQ1 spec inactive | CHO parental ctr inactive
CN(C)c1cc(N/N=C/c2ccc(Cl)cc2)nc(N(C)C)n1	KCNQ2 inh -8.6 | KCNQ2 block conf inactive | KCNQ1 spec inactive | CHO parental ctr inactive
CC(CC(=O)NCc1ccc(F)cc1)c1ccccc1 (centres undefined)	none
O=C(NCC(c1ccco1)N1CCc2ccccc2C1)c1ccc(Cl)cc1 (centres undefined)	KCNQ2 inh -10 | KCNQ2 block conf -31% | KCNQ1 spec -30% | CHO parental ctr -22% | KCNQ2 patch conf active
CN(Cc1ccccc1F)C(=O)CNC(=O)Cc1cccc2ccccc12	none (no result: KCNQ2 enhance)
O=C(COc1ccccc1)Nc1nnc(-c2ccc3c(c2)CCCC3)o1	none (no result: KCNQ2 enhance)
COc1ccc(N2CC(C(=O)NCCc3ccc(Cl)cc3)CC2=O)cc1 (centres undefined)	none
CC1CN(C(=O)COC(=O)c2ccc(F)cc2Cl)CC(C)O1 (centres undefined)	none
COc1cc2c(cc1NC(=O)C(c1ccccc1)c1ccccc1)CCCC2	KCNQ2 inh -7.1 | KCNQ2 block conf -34% | KCNQ1 spec inactive | CHO parental ctr inactive | KCNQ2 patch conf active
Cc1ccc(S(=O)(=O)N2CCN(C(=O)COC(=O)c3oc4ccccc4c3C)CC2)cc1	none
COc1cccc(OC)c1C(=O)Nn1c(-c2cccs2)nc2ccccc2c1=O	KCNQ2 inh -9.2 | KCNQ2 block conf inactive | KCNQ1 spec inactive | CHO parental ctr inactive
COc1cc(OC)cc(C(=O)Nn2cc(C(=O)Nc3ccccc3F)c3ccccc3c2=O)c1	KCNQ2 inh -7.1 | KCNQ2 block conf inactive | KCNQ1 spec inactive | CHO parental ctr inactive
O=C(NCc1ccccc1)c1cccc(COc2ccccc2Cl)c1	KCNQ2 inh -11.5 | KCNQ2 block conf inactive | KCNQ1 spec inactive | CHO parental ctr inactive
O=[N+]([O-])c1cc(-c2cnc3ccccc3n2)ccc1Oc1ccc(F)cc1	KCNQ2 inh -8.4 | KCNQ2 block conf -20% | KCNQ1 spec inactive | CHO parental ctr inactive | KCNQ2 patch conf inactive
O=C(CSc1nc(-c2cccs2)cc(C(F)(F)F)n1)Nc1cc(OCC(F)(F)C(F)F)cc([N+](=O)[O-])c1	none (no result: KCNQ2 enhance)
O=C(OCC(=O)N(Cc1ccccc1)Cc1ccccc1)c1ccccc1NCCO	KCNQ2 inh -7.54 | KCNQ2 block conf -33.5% | KCNQ1 spec inactive | CHO parental ctr inactive | KCNQ2 patch conf active
O=C(NCC(c1ccco1)N1CCc2ccccc2C1)c1ccccc1Br (centres undefined)	none (no result: KCNQ2 enhance)
Cc1onc(-c2ccccc2)c1C(=O)Nc1nc(-c2ccccc2)cs1	KCNQ2 inh -7.2 | KCNQ2 block conf inactive | KCNQ1 spec inactive | CHO parental ctr inactive
COc1ccccc1N1CCN(/N=C/c2cccc(Cl)c2)CC1	KCNQ2 inh -7.03 | KCNQ2 block conf -29.5% | KCNQ1 spec inactive | CHO parental ctr inactive | KCNQ2 patch conf active
CC(C)c1ccc(NC2CCCN(C(=O)CCn3cnnn3)C2)cc1 (centres undefined)	none
CCCCOc1ccc(C(=O)N2CCN(c3ncccn3)CC2)cc1	none (no result: KCNQ2 enhance)
CCc1cc2c(nc1CC)CCN(CC/C(C)=N/O[C@@H](C)c1cc(-c3c(C)cc(C)cc3C)no1)C2	KCNQ2 inh -10.2 | KCNQ2 block conf inactive | KCNQ1 spec inactive | CHO parental ctr inactive
COc1ccccc1CNCc1cc(OC)c(OC)cc1OC	none
CCOC(=O)N1CCN(C(=O)CN(c2cccc(C)c2)S(=O)(=O)c2ccc(C)cc2)CC1	none
COc1ccc(NC(=O)C(=O)NNC(=O)c2cccs2)cc1	none
COc1ccc(Br)cc1CN(C)C(=O)c1ccccc1OCc1c(C)noc1C	KCNQ2 inh -8.6 | KCNQ2 block conf inactive | KCNQ1 spec inactive | CHO parental ctr inactive
O=C(CNC(=O)c1ccc(Br)o1)NCc1ccccc1Cl	none (no result: KCNQ2 enhance)
Cc1ccccc1OCC(O)CN(Cc1ccccc1O)C1CCCCC1 (centres undefined)	KCNQ2 inh -7.41 | KCNQ2 block conf -28.5% | KCNQ1 spec inactive | CHO parental ctr inactive | KCNQ2 patch conf active
COCCC(=O)N1CCC(Oc2ccc(C(=O)NCCc3ccccn3)cc2)CC1	none (no result: KCNQ2 enhance)
COc1ccc(C(C[N+](=O)[O-])c2c(C)[nH]n(-c3ccccc3)c2=O)cc1 (centres undefined)	KCNQ2 inh -7 | KCNQ2 block conf -26% | KCNQ1 spec inactive | CHO parental ctr inactive | KCNQ2 patch conf inactive
Cn1c(=O)c(-c2ccccc2[N+](=O)[O-])c(Cl)c2ccccc21	none (no result: KCNQ2 enhance)
COc1cc2c(cc1OC)CN(C(=O)CN1CCN(S(=O)(=O)c3ccccc3)CC1)CC2	none
COc1cc(-c2cc(C(=O)Nc3ccccc3N3CCOCC3)c3ccccc3n2)cc(OC)c1OC	KCNQ2 inh -7.8 | KCNQ2 block conf -31% | KCNQ1 spec inactive | CHO parental ctr inactive | KCNQ2 patch conf active
c1ccc(CCOn2ccnc2)cc1	none (no result: KCNQ2 enhance)
Cc1ccc2nc(-c3ccccc3)cc(C(=O)N(C)CC(=O)Nc3ccccc3Br)c2c1	KCNQ2 inh -8.1 | KCNQ2 block conf inactive | KCNQ1 spec inactive | CHO parental ctr inactive
C=CC[n+]1c(/C=C2\C=Cc3cc(C)ccc3N2CC)ccc2ccccc21	KCNQ2 inh -9.8 | KCNQ2 block conf inactive | KCNQ1 spec inactive | CHO parental ctr inactive
CS(=O)(=O)c1nc(-c2ccc(Br)cc2)n[nH]1	none (no result: KCNQ2 enhance)
CC(=O)N1CCN(C(=O)c2cc(S(=O)(=O)N3CCCCC3)ccc2Cl)CC1	none
CC(=O)NCc1ccc(-c2csc(-c3cccs3)n2)cc1	none
Cc1nn(C(C)C(=O)NCCCN2CCCCCC2)c(=O)c2c1sc1ccccc12 (centres undefined)	none (no result: KCNQ2 enhance)
COC(=O)C(C)Oc1cc(OC(C)C(=O)OC)c2c(-c3ccccc3)cc(=O)oc2c1 (centres undefined)	none (no result: KCNQ2 enhance)
COc1ccc(-n2c(CCc3ccccc3)nnc2SCC(=O)NCc2ccccc2)cc1	none (no result: KCNQ2 enhance)
Nn1c(SC/C=C/c2ccccc2)nnc1-c1ccncc1	none (no result: KCNQ2 enhance)
CCn1c(N2CCN(C(=O)C34CC5CC(CC(C5)C3)C4)CC2)nc2ccccc21	KCNQ2 inh -8.6 | KCNQ2 block conf -40% | KCNQ1 spec -37% | CHO parental ctr -36% | KCNQ2 patch conf active
COCn1c(-c2ccc(OC)c(OC)c2)nc2ccccc21	none (no result: KCNQ2 enhance)
Cc1[nH][nH]c(=O)c1C(c1ccc(-c2cccc(C(=O)O)c2)o1)c1c(C)[nH][nH]c1=O	none (no result: KCNQ2 enhance)
Cc1ccc(S(=O)(=O)NC2c3cccc4cccc(c34)C2Sc2n[nH]c(N)n2)cc1 (centres undefined)	none (no result: KCNQ2 enhance)
CSc1ccccc1C(=O)N(C)Cc1ccccc1	none (no result: KCNQ2 enhance)
Cc1nc(OCC(=O)c2ccc(Cl)cc2)c(C#N)c2c1COC(C)(C)C2	none
O=C(CN(C(=O)CNC(=O)c1cccs1)c1ccccc1)NC1CCCCC1	none
CCC(Oc1ccccc1)C(=O)Nc1ccccc1N1CCCCC1 (centres undefined)	none (no result: KCNQ2 enhance)
Cc1ccc(-n2cccn2)c([C@@H]2C[C@H]3CN(C)C(=O)[C@]34CCCN24)c1	none (no result: KCNQ2 enhance)
COc1ccc(N(Cc2cc(=O)[nH]c3ccccc23)C(=O)CCl)cc1	none (no result: KCNQ2 enhance)
